This excerpt belongs to a sample that is enriched for hits.
Dicer processing: inhibitors of human Dicer processing of pre-microRNA; AID 1347074; hit rate 6% among 47,000; cat-ELCCA pre-miR-21 Dicer processing, chemiluminescence; stronger effect = higher value; z-score at 25 µM; Q9UPY3; in the data active means z-score above about 3, passing the limit was not always enough;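 further: plate controls were vehicle for no effect and no enzyme for full effect; higher signal means more uncleaved substrate so more Dicer inhibition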
Numbers without * were called inactive.

SMILES	Dicer processing
CC(SCC(=O)O)(SCC(=O)O)c1cccc([N+](=O)[O-])c1	0.4
CCS(=O)(=O)c1ccc(O)c(NC(=O)c2nccnc2C(=O)O)c1	1
CC(C(c1cccs1)c1c(N)n(C)c(=O)n(C)c1=O)[N+](=O)[O-] (stereo unspecified)	-2.4
CCOC(=O)c1ccc2nc(C(F)(F)F)nc(NCCCN3CCCC3=O)c2c1	-0.34
Clc1ccccc1CNc1nc2ccccc2n1CCN1CCOCC1	6.5*
O=[N+]([O-])c1cc(CO)ccc1N1CCOCC1	0.84
O=C(Nc1sc2c(c1C(=O)O)CCCC2)c1ccco1	0.04
CCOc1ccc(C2C(C(=O)c3cc4ccccc4o3)=C(O)C(=O)N2CCN(C)C)cc1 (stereo unspecified)	0.65
Clc1ccc(-c2cc3ccccc3[nH]2)cc1	9.6
Cc1ccc(NC2=CC(=O)CC(C)(C)C2)cc1C	3.5*
NCCc1nnc(SCc2cccc(Cl)c2)o1	0.36
CC1CC(C(=O)O)C(C(=O)O)CC1C (stereo unspecified)	0.23
CSc1sc(C(=O)Nc2ccc(F)c(Cl)c2)c(-c2ccc(Cl)cc2)c1C#N	-0.96
O=C(Nc1ccc2ccccc2n1)Nc1ccccc1F	-2.5
COc1cc(S(=O)(=O)Nc2cccnc2)ccc1F	0.84
O=S(=O)(Cc1ccccc1)c1ccc(Cl)cc1	0.84
Cc1ccc(C(NC(=O)C(C)C)c2ccc3cccnc3c2O)cc1 (stereo unspecified)	13
COC(=O)c1c(C)sc2c(C(F)(F)F)cc(=O)[nH]c12	0.96
Cc1coc(C)c1C(=O)CC1(O)C(=O)N(C(C)C)c2ccccc21 (stereo unspecified)	0.24
Oc1ccc2ccccc2c1CN1CCc2ccccc2C1	3.6*
Cc1cccc(C)c1C(=O)NC(=O)Nc1c(F)cc(F)cc1F	56*
CCOC(=O)c1c(C)n(-c2ccc(N(C)C)cc2)c2ccc(OC)cc12	-4.8
CCOC(=O)CSc1nc2c(c(=O)[nH]1)C1(CCCCC1)Cc1ccccc1-2	-0.76
CCSCCOC(=O)C1=C(C)NC2=C(C(=O)CC(c3cccs3)C2)C1c1ccc(O)c(OC)c1 (stereo unspecified)	5.4*
O=C(C1CC1)N1c2ccccc2CCc2ccccc21	2.8
SMILES	Dicer processing
CC(=O)NC1CCN(C(=S)Nc2ccc(Cl)cc2C)CC1	-0.09
COc1ccc(/C=C2N=C(/C=C/c3ccccc3)OC/2=O)cc1	4.4*
Oc1c(C(c2ccccn2)N2CCCC2)ccc2cccnc12 (stereo unspecified)	0.52
Nc1ccc(-c2nc3ccccc3o2)cc1Cl	1.5
COc1ccccc1-c1coc2cc(OC(=O)c3ccc(Cl)cc3)ccc2c1=O	-0.87
O=c1oc(-c2ccccc2)nc2sc3c(c12)CCCC3	0.54
C=CCSc1nnc2c3ccccc3n(CC=C)c2n1	3.2*
O=C1NCCCC1C(=O)NCC(O)CO (stereo unspecified)	-1
Cc1cc(NC(=O)c2ccc3c(c2)OCCO3)no1	4.2*
CCOC(=O)n1c(=O)oc2cc(S(=O)(=O)Nc3ccc(C)cc3)ccc21	1.1
c1ccc2[nH]c(-c3ccc(-c4nc5ccccc5o4)cc3)nc2c1	0.34
Cc1ccc(C)c(NS(=O)(=O)c2ccc3c4c(cccc24)C(=O)S3)c1	3.7*
CCOC(=O)Cc1nnc2c(Nc3ccccc3Cl)nc3nonc3n12	1
COC(=O)c1ccc(CN2CCOCC2)o1	0.09
CSc1cccc(NC(=O)Cn2nc(C)c(Oc3ccccc3)c2C)c1	-0.64
CC(=O)Nc1nc2ccc(NC(=O)C3CCCCC3)cc2s1	0.1
C=CCNc1cc(C)nc2ncnn12	-1.1
O=c1cc(Sc2ccc(Cl)cc2)c2ccccc2o1	-3
N#C/C(=C\NCc1cc(C(F)(F)F)cc(C(F)(F)F)c1)S(=O)(=O)c1ccc(Cl)c(Cl)c1	-1.7
Cn1c2c(c(=O)n(C)c1=O)CN(C1CC1)CN2	-1.8
COc1cccc(C2Nc3ccccc3-c3cc(C)nn32)c1OC (stereo unspecified)	-0.12
CNC(=O)Nc1nncnc1C(=O)O	-2.1
COc1ccc(N=Nc2c(O)c(O)cc3ccccc23)cc1	2.3
Cc1ccc(C(=O)CC2(O)C(=O)Nc3ccc(C)cc32)c(C)c1 (stereo unspecified)	-0.09
O=S1(=O)CC(O)C(S(=O)(=O)Cc2ccc(Cl)cc2)C1 (stereo unspecified)	0.55
SMILES	Dicer processing
Cn1cnnc1SCC(=O)N1c2ccccc2CCc2ccccc21	0.92
NC(=S)Nc1csc(C(F)(F)F)c1-c1ccccc1	3.3*
Cc1cc(=S)nc(-c2ccccn2)[nH]1	6.9*
O=C1/C(=C\c2ccc(Cl)c(Cl)c2)SC(=S)N1c1ccc(F)c(F)c1	0.62
CN(C)c1ncnc2c1[nH]c1ccccc12	3.5*
COc1ccc(-c2noc(COc3ccc(C(C)C)cc3)n2)cc1	-0.71
NC(=O)C1CCN(C(=O)Nc2cc3ccccc3s2)CC1	-3.1
CCc1[nH]c(=S)c(C#N)c(C(F)(F)F)c1C	0.09
C/C(=N\NC1=NCCCN1)c1ccc(C)cc1	-0.65
Nc1c(C(=O)N/N=C/c2cccs2)oc2nc(-c3ccccc3)cc(-c3ccccc3)c12	-1.1
O=C(NCc1c(Cl)cccc1Oc1ccccc1)Nc1ccc(OCc2ccccc2)cc1	-2.1
COC(=O)c1sc(Br)c(Br)c1OC(=O)c1ccc(C(C)(C)C)cc1	-1.5
Cc1ccc(C)c(Oc2coc3cc(OCC(=O)OCC(C)C)ccc3c2=O)c1	1.9
O=c1oc2c(Cl)cc(NS(=O)(=O)c3ccccc3)cc2s1	11*
CCOCCOC(=O)C1=C(C)NC2=C(C(=O)CC(c3cccs3)C2)C1c1ccccc1OCC (stereo unspecified)	1.6
COc1cc(Br)cc(C2NC(=O)c3c(sc4c3CCN(C)C4)N2)c1O (stereo unspecified)	-0.5
COC(=O)c1scc(C)c1NC(=O)C(Cl)(Cl)Cl	-1.3
Cn1c2c(c(=O)[nH]c1=O)C(c1ccc(Cl)cc1)C1=C(N2)c2ccccc2C1=O (stereo unspecified)	2.7
Cc1cc(Cl)ccc1NC(c1cccnc1)c1ccc2cccnc2c1O (stereo unspecified)	11*
CCCCc1nc(SCC(=O)Nc2nc3c(s2)CCCC3)n[nH]1	0.87
CCOC(=O)CNC(=O)c1c(OC)cccc1OC	-0.48
O=c1cc(C(F)(F)F)nc(-c2ccccn2)[nH]1	-0.28
Cc1cc(C)nc(NC(=O)CN2C(=O)C3CCCCC3C2=O)n1 (stereo unspecified)	1.6
CSc1ccc([N+](=O)[O-])cc1-c1ccn(S(C)(=O)=O)n1	-1.1
Cc1c(C)c(C)c(S(=O)(=O)Oc2cccnc2)c(C)c1C	3.8*
SMILES	Dicer processing
C/C(=C\c1ccc(N)cc1)c1nc2ccccc2[nH]1	3*
COC(=O)c1cscc1S(=O)(=O)N1CCN(c2coc3ccccc3c2=O)CC1	1.1
N#CCCN(C(=O)c1ccccc1Cl)C1CCCCC1	-0.52
CCOc1cc(C2C(C#N)=C(N)Oc3n[nH]c(C)c32)ccc1O (stereo unspecified)	-5
CC(C)(C)c1ccc(C(=O)N/N=C(/C(=O)O)c2ccccc2)cc1	0.11
O=C(O)C1=C(C(=O)Nc2ccccc2)SCCS1	-0.77
CCn1c2ccccc2c2cc(C3C(C(=O)OCCOC)=C(C)NC4=C3C(=O)CCC4)ccc21 (stereo unspecified)	3.6*
